Assay in all cases: NCI-60 one-dose screen, 48 h (100 = growth as untreated, 0 = no growth, -100 = all killed)
Conditions in all cases: 10 µM unless noted

The subject of assay [1] is SR leukemia.
The subject of assay [2] is RPMI-8226 leukemia.
Assay [3] deals with OVCAR-8 ovarian.
Assay [4] has as its system OVCAR-5 ovarian.
Assay [5] concerns OVCAR-4 ovarian.
Assay [6] relates to SK-OV-3 ovarian.
Assay [7] concerns IGROV1 ovarian.
For assay [8], the system named is OVCAR-3 ovarian.
Assay [9] deals with HS 578T breast.
The subject of assay [10] is NCI/ADR-RES ovarian.
For assay [11], the system named is T-47D breast.
Assay [12] has as its system BT-549 breast.
Assay [13] deals with MDA-MB-435 melanoma.
The test system of assay [14] is SW-620 colon.
The test system of assay [15] is MCF7 breast.
The test system of assay [16] is HCT-116 colon.
In assay [17] the test system is HCC-2998 colon.
Assay [18] deals with KM12 colon.

The structures appear in SMILES notation. Compounds without any hit were thinned out: in the full panel of roughly 83,000, 20% have a hit.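 Results are percent growth after 48 hours of single-concentration exposure. 100 means growth as in untreated cells, lower positive values show inhibition; negative values down to -100 show cell death.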 Unmarked numbers belong to inactive results. The source made the active and inactive calls. Rule for the calls: active = growth percent below 10; inactive = the rest.

The values that follow come from PubChem BioAssay (NCI).

As to `c1ccc(Sc2ncnc3ccccc23)cc1`, the growth was 25.5% in assay [1]; 20.9% in assay [2]; 82.1% in assay [3]; 98.4% in assay [4]; 76% in assay [5]; 112% in [6]. For the same compound, the growth is 77.9% in assay [7]; 71.2% in assay [8]; 77.9% in assay [9]; 83.5% in assay [10]; 63.8% in assay [11]; 51.6% in [12]. Also, the growth in assay [13] was 38.1%; in [14], 84.9%; in assay [15], 63.8%; in assay [16], 72%; in assay [17] it was 107%; in assay [18], 86.1%.

For the compound `COc1ccc(Cl)cc1Nc1nc(C(F)(F)F)ccc1C(=O)N/N=C/c1cccnc1`, the growth in assay [1] is 25.1%; in assay [2], 32.5%; in [3] it was 42%; in assay [4] it was 57%; in assay [5], 29.7%; in assay [6], 53.9%. Moreover, the growth in assay [7] is 40.3%; in assay [8], 29.3%; in [9] it was 59.6%; in assay [10], 41.8%; in [11], 46.9%; in assay [12], 47.1%. Further, the growth in assay [13] is 58.4%; in [14], 47.5%; in assay [15] it was 33.3%; in [16], 43.2%; in [17], 53.6%; in assay [18], 59.5%.

On to `CCN(C(=O)CN1CCN(c2cc3c(cc2F)c(=O)c(C(=O)O)cn3CC)CC1)c1nc(-c2ccccc2)cs1`, for which the growth is -11% (active) in assay [1]; -3.49% (active) in assay [2]; 7.67% (active) in assay [3]; 35.6% in assay [4]; 3.24% (active) in [5]; -2.59% (active) in assay [6]. Further, the growth is 23.3% in assay [7]; 16.8% in [8]; 13.6% in assay [9]; 5.3% (active) in assay [10]; 11.9% in assay [11]; 3.3% (active) in [12]. Moreover, the growth in assay [13] was -13.9% (active); in assay [14], 13.9%; in [15] it was 7.6% (active); in [16], 14%; in assay [17] it was 19.6%; in assay [18], 12.7%.

Turning to `O=C(CN1CCOCC1)Nc1ccc(Cn2nnc3c2C(=O)c2nnn(Cc4ccc(NC(=O)CN5CCOCC5)cc4)c2C3=O)cc1`, the growth in [1] was -21.3% (active); in assay [2], -18.9% (active); in assay [3], -58.3% (active); in assay [4] it was -21.9% (active); in assay [5], -93.4% (active); in assay [6], 0.088% (active). In addition, the growth was -41.4% (active) in assay [7]; -19% (active) in assay [8]; 11.6% in [9]; 103% in assay [10]; -26.5% (active) in assay [11]; -95.6% (active) in assay [12]. Also, the growth in assay [13] is -77.1% (active); in assay [14] it was 4.23% (active); in assay [15], -62% (active); in assay [16] it was -75.1% (active); in [17] it was -42% (active); in assay [18], 6.44% (active).

Turning to `Nc1c(C(=O)Nc2ccccc2)sc2nc3c(cc12)CN(CCc1ccccc1)CC3`, the growth in [1] is 90%; in [2] it was 92.2%; in assay [3], 99.7%; in assay [4], 99%; in [5] it was 86.9%; in assay [6], 89.8%. Also, the growth is 96.5% in assay [7]; 109% in assay [8]; 89.1% in [9]; 87.3% in assay [10]; 88.1% in [11]; 104% in assay [12]. Also, the growth in assay [13] was 102%; in [14], 91.3%; in [15] it was 85.8%; in [16], 98.3%; in assay [17] it was 99%; in assay [18], 98.8%.

Take `O=[N+]([O-])c1cccc(C2CC(c3ccccc3)=Nc3ccccc3S2)c1` (centres undefined): the growth in [1] was -40.3% (active); in assay [2], 16.1%; in assay [3] it was 61.9%; in [4] it was 109%; in assay [5], 81.7%; in assay [6] it was 97.7%. In addition, the growth is 91.8% in [7]; 88% in assay [8]; 95.9% in assay [9]; 98.3% in [10]; 84.9% in [11]; 78.5% in assay [12]. The growth in assay [13] was 112%; in [14], 25.6%; in assay [15], 16.2%; in assay [16], 47.9%; in [17], 108%; in assay [18], 35.7%.

For `CCN(CC)CC(O)CNc1c2ccc([N+](=O)[O-])cc2nc2cc(OC)c(OC)cc12` (centres undefined), the growth in assay [1] is -7.08% (active); in assay [2], -13.8% (active); in assay [3], -2.1% (active); in assay [4], 10%; in assay [5], -39.3% (active); in assay [6], -42.5% (active). In addition, the growth is -39.9% (active) in assay [7]; -37.7% (active) in [8]; -18.2% (active) in [9]; 51.7% in assay [10]; -27.9% (active) in [11]; -69.8% (active) in assay [12]. Also, the growth in assay [13] is -88.4% (active); in assay [14], 4.13% (active); in assay [15], -22.9% (active); in [16] it was -23.5% (active); in assay [17], -68.2% (active); in [18], -37.5% (active).

Take `c1ccc(CSc2ncnc3nc[nH]c23)nc1`: the growth was 103% in assay [1]; 124% in [2]; 120% in assay [3]; 96.6% in assay [4]; 105% in assay [5]; 116% in [6]. For the same compound, the growth in assay [7] is 105%; in assay [8], 104%; in assay [9], 121%; in assay [10], 103%; in [11], 107%; in [12], 122%. Also, the growth in assay [13] was 92.3%; in [14], 113%; in assay [15] it was 99.7%; in assay [16], 93.1%; in assay [17], 125%; in assay [18], 106%.
